# Rows were chosen to be rich in hits. Some 6.5% of all compounds tested hit in one or more screens of this group.
# VACV mCherry inh = qHTS for Stage-Specific Inhibitors of Vaccinia Orthopoxvirus: mCherry Reporter Primary qHTS; 0.63% of 310,000 active; Potency, µM (highest dose often 36.5 µM), most hits filed as inhibitors; AID 720579, 2013; Vaccinia virus mCherry reporter infection, fluorescence; calls by dose curve; tested in A549 cells; also: nearly all actives have a fitted effect of over 35% in size
# Vaccinia Venus = qHTS for Stage-Specific Inhibitors of Vaccinia Orthopoxvirus: Venus Reporter Primary qHTS | Vaccinia virus Venus reporter expression, fluorescence | Potency, µM (top dose mostly 36.5 µM), usual class: inhibitors | 0.46% of 330,000 active | AID 720580, 2013; calls by dose curve; tested in A549 cells; also: nearly all actives have a fitted effect of over 30% in size
# Marburg entry inh = qHTS for inhibitors of binding or entry into cells for Marburg Virus | Marburg virus pseudotyped entry inhibition, cell reporter | Potency, µM (series often up to 37.8 µM), hits mostly inhibitors | 1.8% of 300,000 active; calls by dose curve; tested in HEK293 cells
# FMDV antiviral = High Throughput Screening for Foot and Mouth Disease Virus Antivirals. AID 1159524, 2015. 1.2% of 410,000 active. FMDV antiviral cell-based qHTS. Potency, µM (titrated, usually from 57.9 µM), actives largely listed as inhibitors; calls by dose curve; tested in HEK293T cells; also: read-out not given here; nearly all actives have a fitted effect of over 45% in size
# Lassa entry inh = qHTS for Inhibitors of binding or entry into cells for Lassa Virus; AID 540256, 2011; Potency, µM (series often up to 37.9 µM), hits mostly inhibitors; Lassa virus pseudotype entry inhibition, cell reporter; 1.2% of 300,000 active; calls by dose curve; tested in HEK293 cells; also: nearly all actives have a fitted effect of over 50% in size
# HCMV antiviral = qHTS Assay for inhibitors of the human cytomegalovirus (HCMV). HFF cells, HCMV-luciferase reporter, 72 h; hits give low values. activity change, negative = inhibition, % at 57.5 µM. 4.5% of 410,000 active; in the data active = activity change below about -60%; inconclusive = no clear call, values can overlap the other calls; inactive = above about -39%
#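 Steps: HFFs plated, 16 h 37C; compounds added; HCMV-luciferase added to MOI 1 PFU/cell; 72 h 37C; OneGlo reagent, 5 min room temperature; luminescence read, normalized to controls.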
# Numbers stand for hits; . = inactive; ? = inconclusive; / = no result shown; ! = not active in a repeat; [ ] = remark or other dose.
SMILES,VACV mCherry inh,Vaccinia Venus,Marburg entry inh,FMDV antiviral,Lassa entry inh,HCMV antiviral
CC(=O)c1cccc(NC(=O)N2CCCC2C(=O)Nc2ccc3c(c2)OCCO3)c1 (centres undefined),.,.,.,.,?,.
C#CCOCCOCCOCCNc1nc(N2CCN(C(=O)CCCCCCCCCCNC(=O)[C@H]([C@@H](C)CC)n3cc(CCCCCN)nn3)CC2)nc(N2CCN(C(=O)CCCCCCCCCCNC(=O)[C@@H]([C@H](C)O)n3cc(C)nn3)CC2)n1,?,11µM,/,?,/,/
CCCC[C@H]1COCCS(=O)(=O)N1Cc1ccccc1F,.,.,/,.,/,-99
COC(=O)[C@](NC(C)=O)(Nc1nc2ccc(S(C)(=O)=O)cc2s1)C(F)(F)F,/,/,.,/,/,/
O=C(Oc1ccnc2cc(Cl)ccc12)N1CCCCCC1,/,?,?,.,?,-100.6
Cc1ccc(OCC(=O)NNC(=O)Cn2c(=O)cnc3ccccc32)cc1,.,.,.,.,.,-97.5
C=CCN1C(=O)c2ccc(C(=O)N3CCC(C(N)=O)CC3)cc2C1=O,/,/,/,.,/,-86
O=C(c1ccccc1Br)N(Cc1ccccc1)c1ccccc1,.,.,?,.,?,-61.5
COc1ccc(C(=O)OCC(=O)N2CCc3ccccc32)cc1S(=O)(=O)N1CCOCC1,.,.,.,.,.,.
COc1ccc(/C=N/NC(=S)Nc2ccccc2[N+](=O)[O-])cc1O,.,?,?,.,23µM,-66
COc1ccccc1/C=C/C(=O)/C=C/c1ccccc1O,?,.,?,.,?,-98.0
Cc1cc(-c2ccccc2)nc(N/N=C/c2ccccc2)n1,?,.,?,.,?,.
CC1O[C@@H](O[C@@H]2C(O)C[C@H](O[C@@H]3C(O)C[C@@H](OC4CC[C@@]5(C)C6CC[C@]7(C)C(C8=CC(=O)OC8)CC[C@@]7(O)C6CC[C@@H]5C4)OC3C)OC2C)CC(O)[C@H]1O (some centres undefined),?,0.282µM,/,.,/,/
COc1ccc(-n2cc(C(=O)N(C)c3cc(C)ccc3OC)c3ccccc3c2=O)cc1,.,.,/,.,.,-85
O=C(Nc1ccc(F)c(Cl)c1)c1csc([C@H]2C[C@H](O)[C@@H](CO)O2)n1,.,.,/,.,/,.
COc1ccc(/C=C2\CCCC3C2=NN(C(=O)c2ccco2)C3c2ccc(OC)c(OC)c2)cc1OC (centres undefined),/,?,?,.,?,.
Cc1cc(OCCOCCNC(C)C)cc(C)c1Cl,/,.,?,.,?,.
CCOC(=O)[C@]12CCCC=C1N(Cc1cccc3ccccc13)C(=O)[C@H](CC(=O)NCCCOC)C2,.,.,/,.,/,.
CCc1ccc(-n2c(SCc3ccccc3Cl)nc3[nH]ncc3c2=O)cc1,.,.,/,?,.,-105
CCc1ccc(NC(=O)CN(c2ccc3c(c2)OCO3)S(=O)(=O)c2c(C)noc2C)cc1,.,.,/,?,/,-71
CCN(CC)C(=O)Cn1cc([N+](=O)[O-])cc1[N+](=O)[O-],.,.,?,.,.,.
CC(C)(C)NC(=O)C(c1ccccc1)n1c(-c2ccccc2Br)nc2ccccc21 (centres undefined),/,/,/,/,/,.
CC(=Cc1ccccc1)C(=O)c1ccccc1,.,.,/,.,/,.
Cn1c(=O)n(C)c2cc([N+](=O)[O-])c(N3CCN(C(=O)c4ccccc4)CC3)cc21,.,.,?,.,.,.
COc1ccc(F)c(CN2CCOc3ccc(CN4CCCCC4CO)cc3C2)c1 (centres undefined),.,.,/,.,/,/
SMILES,VACV mCherry inh,Vaccinia Venus,Marburg entry inh,FMDV antiviral,Lassa entry inh,HCMV antiviral
NCCS,.,.,11µM!,.,.,.
C=CCNc1ncnc2c1[nH]c1ccc(C)cc12,?,?,?,/,.,-68
CC1CCCC(NCC(O)COC(c2ccc(F)cc2)c2ccc(F)cc2)C1C (centres undefined),?,?,?,?,?,-97.2
Cc1ccc(C)c(NC(=O)c2cccc(Oc3ccc([N+](=O)[O-])cc3Cl)c2)c1,?,?,/,.,/,?
Cc1nc2cccnc2n1-c1cccc(C(=O)N2CCN(c3cccc(Cl)c3)CC2)c1,?,.,/,25.1µM,?,.
COc1cc(C2C3=C(CC(C)(C)CC3=O)NC3=C2C(=O)c2ccccc23)ccc1O (centres undefined),?,?,.,.,.,.
CCCCCCCCn1ccc(=N)cc1,.,.,?,?,?,?
CC1=C2[C@H](O)[C@H]([C@@H](C)C(=O)NCCC(C)C)CC[C@@]2(C)C=CC1=O,/,/,.,/,/,/
CC(=O)c1cccc(-c2ccc3c(c2)C(C)(Cc2ccccc2C#N)C(=O)N3)c1 (centres undefined),.,.,/,.,/,-66
O=C(NCc1ccco1)c1ccc2c(c1)C(=O)c1ccccc1-2,/,/,?,.,23.1µM,.
COc1cc(/C=C/C(=O)c2c(O)ccc3c(C)cc(=O)oc23)ccc1O,.,?,?,?,?,-91.7
CC(=NNC(=S)Nc1cccc(C)c1)c1ccccn1,2µM,?,?,.,?,-98
Cc1cccc(CNC(=O)CN2CC(C)Sc3ccccc32)c1 (centres undefined),.,.,/,.,.,.
COc1ccc2cc([C@H](C)CO)ccc2c1,.,?,/,.,/,/
CN(C)CC1CCC/C(=C\c2ccc(OC(=O)c3ccc(Cl)cc3)cc2)C1=O (centres undefined),.,?,?,?,?,-97
O=C(c1ccc2c(c1)OCO2)N1C[C@H]2[C@@H](c3ccccc31)[C@H](CO)N2C(=O)CC1CC1,/,/,/,/,/,.
COCCn1c(=O)c(-c2ccc(OC)cc2)nc2cnc(OC)nc21,/,/,/,.,/,/
COCCN(C(=O)c1ccc(C)o1)c1c(N)n(CC(C)C)c(=O)[nH]c1=O,.,.,.,.,.,.
Cc1ccc(S(=O)(=O)N(C)C[C@@H]2OCc3cnnn3CCCC(=O)N([C@H](C)CO)C[C@@H]2C)cc1,.,.,/,.,/,.
O=C(c1ccccc1)N1CCN(C(=O)N2CCOCC2)CC1,/,/,.,.,.,.
C=CCn1c(O)c(C=Nc2c(C)n(C)n(-c3ccccc3)c2=O)c(=O)[nH]c1=O,/,/,/,.,/,.
CCC[C@H]1[C@@H](NS(=O)(=O)c2ccc(C)cc2)CC[C@@]23CCCN2C(=O)CCC[C@@H]13,/,/,/,/,/,-103
COc1cc(C(=O)Oc2cccc(/C=N/NC(=O)c3cc(C)[nH]n3)c2)cc(OC)c1OC,.,.,?,.,?,.
CC1CN(CC(=O)N2CCN(Cc3nccn3C)CC2)Cc2cc(Cl)ccc2O1 (centres undefined),.,.,/,.,/,/
Cc1cc(=O)n2nc(N3CCCC(C(=O)NCCCN4CC(C)CC(C)C4)C3)sc2n1 (centres undefined),.[7.34 µM],.[7.34 µM],/,.,/,?
Clc1ccccc1Nc1nnc(-c2ccncc2)s1,.,.,?,?,5µM,?
COc1cccc2c(N/N=C/c3ccccc3)cc(C)nc12,/,/,/,.,/,.
O=C(C[n+]1cccc(Br)c1)c1ccc(-c2ccccc2)cc1,.,.,/,.,/,-74.4
CCCSc1cc(NCCOC(=O)CCC)c([N+](=O)[O-])c2nonc12,.,.,.,.,.,?

# Screening data as filed in PubChem.
